Drawing on PubChem BioAssay AID1159580 (chemical genetic matrix, 2015), this text covers normalized growth for one compound.

Molecules are shown by their SMILES. Out of some 5,500 compounds screened, about 2,000 (36%) were called active. About 18% were inconclusive and are not listed. This is one part of the list. Values without a mark were called inactive. Cut-off read from the data, not from the text of the source: active = normalized growth mostly below about 0.91 (no sharp cut-off); inconclusive = no clear call, values can overlap the other calls; inactive = mostly above about 0.92.

A short description of this test: chemical genetic growth profiling, strain panel (AID 1159580).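 Note: tested at 20 µM; growth read once vehicle control cultures reached saturation at 30 °C; 1 = growth at the plate median or of vehicle wells; lower values mean less growth of the strain.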 To be noted: S. cerevisiae deletion strains, growth OD.

In the case of `O=Nc1ccc2oc(=O)ccc2c1`, the normalized growth is, setting by setting: (locus YAL013W, strain DEP1, hits give low values) 0.945; (locus YAL040C, strain CLN3, hits give low values) 0.985; (locus YCL061C, strain MRC1 (second series), hits give low values) 0.973; (locus YDR363W, strain ESC2, hits give low values) 0.917; (locus YER002W, strain NOP16, hits give low values) 1.01; (locus YGR078C, strain PAC10, hits give low values) 0.98. Besides, the normalized growth (locus YGR229C, strain SMI1, hits give low values) was 0.846 (active); the normalized growth (locus YMR263W, strain SAP30, hits give low values) was 0.989; the normalized growth (locus YNL175C, strain NOP13, hits give low values) was 0.994; the normalized growth (locus YNL197C, strain WHI3, hits give low values) is 0.989; the normalized growth (locus YNL224C, strain SQS1, hits give low values) is 0.995; the normalized growth (locus YNL322C, strain KRE1, hits give low values) was 1. Moreover, the normalized growth runs as follows: (locus YOR083W, strain WHI5 (second series), hits give low values) 0.906; (locus YPL055C, strain LGE1, hits give low values) 0.896; (locus YPL241C, strain CIN2, hits give low values) 0.999.
